Experimental data published in ChEMBL document CHEMBL3988442, “University of Dundee, Small-Polar-MMV Screening Library” (2021).
About 13,000 (27%) of roughly 48,000 compounds showed an effect of 50% or more. The list shows a part of the results.

tested on: Wolbachia pipientis; test: Anti-Wolbachia Cell-Based Screen; assay type: functional; design: scale not given: in the data most compounds retested in dose-response had high values; details: 5 µM

SMILES | Percent Effect [%]
CCCN1C[C@H]2CC[C@@H]1CN(C(=O)Cc1c(C)nc(CC)[nH]c1=O)C2 | 6.983
CNC(=O)C1CCC2(CCNCC2)C1.O=C(O)C(F)(F)F (stereo unspecified) | 1.559
Cc1cccc(CO[C@@H]2CC[C@H]3[C@H]2OCCN3Cc2ccoc2)n1 | 89.7
CO[C@H]1CCN(Cc2cccs2)[C@@H]2CN(Cc3ccncc3)C[C@H]12.O=C(O)C(F)(F)F.O=C(O)C(F)(F)F.O=C(O)C(F)(F)F | 110
CN(CCc1ccc(F)cc1)Cc1nc2c(cnn2C)c(=O)[nH]1 | 17.64
Cc1nc(CC(=O)N2CCN(C(C)c3ccccc3F)CC2)cs1 (stereo unspecified) | -7.662
C[C@@H]1CN2C[C@H](O)CC2CN1Cc1ccncc1 (stereo partly specified) | 148.8
O=C(O)C(F)(F)F.O=C(O)C(F)(F)F.c1ccc(CN2CC[C@H]3CO[C@H](CNc4ncccn4)[C@H]3C2)cc1 | 109.8
CNC(=O)[C@H]1C[C@@H]2CN(Cc3cccnc3OC)C[C@@H]2N1C(C)=O.O=C(O)C(F)(F)F.O=C(O)C(F)(F)F | 92.23
CC(C)(C)CN1CCCC2(CCN(C(=O)c3ccc(O)nc3)C2)C1 (stereo unspecified) | -6.955
Cl.Cl.Cn1ccc(CN2CCOCC23CCNCC3)n1 | -7.915
CC[C@H]1CN2CC[C@H]1C[C@@H]2CNC(=O)Nc1ccc(Br)cc1 | -5.559
CC(=O)N1CCOCC2(CCCNC2)C1 (stereo unspecified) | -30.9
Cc1ccc(CN2CCO[C@H]3[C@H](OCc4cccnc4)CC[C@@H]32)o1.O=C(O)C(F)(F)F.O=C(O)C(F)(F)F | 105.6
COc1cccc(CC(C)NC(=O)NCCNC(C)=O)c1 (stereo unspecified) | -2.176
Cn1cc(C(=O)N2CC[C@@H]3[C@@H]2CCN3Cc2ccncc2)cn1.O=C(O)C(F)(F)F.O=C(O)C(F)(F)F | 8.346
Cc1ccc(C(=O)N2C[C@@H]3CCCO[C@@H]3[C@H](N3CCCC3)C2)cn1.O=C(O)C(F)(F)F.O=C(O)C(F)(F)F | -21.68
Cc1cc(CN2CC[C@H]3OCC[C@@]3(C(=O)N3CCOCC3)C2)no1 | 107.8
CCS(=O)(=O)N1CC[C@H](OC)[C@H]2CN(Cc3ccncc3)C[C@H]21.O=C(O)C(F)(F)F.O=C(O)C(F)(F)F | 4.967
Cc1ccc(S(=O)(=O)N2C[C@@H]3CCN[C@@H]3C2)cc1 | -12.06
Cc1cc(N2CCC(NC(C)Cc3ccsc3)CC2)nc(N)n1 (stereo unspecified) | -1.435
CCc1ncc(CN2CCC3(CCCN(CC4CCC4)C3)C2)cn1 (stereo unspecified) | 67.34
CCC(C(=O)N1CCCSCC1)N1CCCC1=O (stereo unspecified) | 0.6755
O=C(O)C(F)(F)F.O=C(O)C(F)(F)F.O=S(=O)(C1CC1)N1CCC2(CC1)CN(Cc1ccccn1)CCO2 | 101
O=C(NCC(=O)N1CCC2(CC1)OCCO2)c1ccoc1 | 92.23
O=C1N(Cc2cccnc2)C[C@H]2CN(C3CCOCC3)CCN12 | -6.635

SMILES | Percent Effect [%]
CCOCC(O)CN1CCN(C(=O)Cc2ccc3c(c2)CCO3)CC1 (stereo unspecified) | -9.69
O=C(Cc1ccc(CO)cc1)N1CCN(CC2CC2)[C@@H]2CS(=O)(=O)C[C@@H]21 | -14.38
CCN1C[C@H]2[C@@H](C1)N(c1ncc(F)cn1)CC[C@H]2OC.O=C(O)C(F)(F)F.O=C(O)C(F)(F)F | 2.548
CN1CCC2(COCc3cnc(N4CCOCC4)nc32)C1.O=C(O)C(F)(F)F (stereo unspecified) | -0.9764
CCN1CCC2(COCc3c(C)nc(N(C)C)nc32)C1 (stereo unspecified) | 108.4
Oc1cccc(CN2C[C@H]3CC[C@@H]2CN(Cc2ccncc2)C3)c1 | -4.265
CC(=O)N1CCC2(CCN(CC(C)C)C2)C1 (stereo unspecified) | -12.71
NCC1(c2cccc(C(F)(F)F)c2)CCC1 | 15.34
CCS(=O)(=O)N1CCc2ccc(NC(=O)Nc3cccc(C#N)c3)cc21 | 97.92
Cl.O=C(NCC1CCC2(CCNCC2)O1)C1CC1 (stereo unspecified) | -17.62
COCCn1cc(C(=O)Nc2nc3c(s2)CCC3)c2ccccc21 | 108.8
CC(C)[C@@H]1CN(C(=O)C2(c3ccccc3)CCN(C)CC2)C[C@H]1C(=O)O | 1.772
C[C@H]1CN2C[C@H](O)CC2CN1Cc1ccncc1 (stereo partly specified) | 120.2
Cc1cccc(CN2CCN(C(=O)N(C)C)[C@@H]3CS(=O)(=O)C[C@@H]32)n1 | -5.175
O=C(C1CCC1)N1CCN(Cc2cccnc2)[C@H]2CS(=O)(=O)C[C@H]21 | -3.397
Cc1ccccc1CC(=O)N1C[C@@H](O)[C@H](N2CCC(F)(F)CC2)C1 | 138.7
CCOC[C@@H]1CC[C@H]2[C@H](CCN2Cc2c(C)noc2C)O1.O=C(O)C(F)(F)F | 3.079
CC(C)NC(=O)C1CCC2(CCNCC2)C1 (stereo unspecified) | -35.43
CCOC(=O)[C@@H]1[C@@H](c2ccccc2)CN2CCN(C(=O)C3CC3)C[C@H]12 | 90.7
COc1cc(N2CC[C@@H]3[C@@H](CC2)OCCN3CC2CC2)ncn1 | 103
Cl.Cl.c1cc(CN2CCO[C@@H]3CNC[C@@H]32)cs1 | -7.592
O=C(c1ccccc1)N1CCO[C@@H]2CNC[C@@H]21 | 106.9
Cc1noc([C@]23COC[C@H]2CN(C(C)C)C3)n1.O=C(O)C(F)(F)F | -9.217
Cc1cnc(N2CCc3c(cnc(C)c3C(=O)O)C2)nc1.O=C(O)C(F)(F)F | -4.301
O=C(c1csc(-c2ncccn2)n1)N1CCN2CCCCC2C1 (stereo unspecified) | -3.286
CN1CCC(c2cncc(N(C)C)n2)CC1 | 94.73

SMILES | Percent Effect [%]
O=C(C1CCC1)N1CCO[C@@H]2CNC[C@@H]21 | 7.79
O=S(=O)(NC[C@H]1C[C@@H]2CCN1C[C@@H]2CN1CCCC1)c1ccc(Cl)cc1 | 14.89
CC1COC2(CCN(C(=O)c3ncoc3C(C)C)CC2)O1 (stereo unspecified) | 0.05226
CC(C)CCC(=O)N1C[C@H]2CCN[C@H]2C1 | 107.3
CN(C)c1nccc(N2CCO[C@H]3CN(Cc4ccsc4)C[C@H]32)n1.O=C(O)C(F)(F)F | 12.89
Cc1ccc(CN2C[C@@H]3CN(c4ncccn4)C[C@@H]3C2)cc1.O=C(O)C(F)(F)F | 6.326
Cc1nc(N2C[C@H]3CC[C@@H](C2)N3)nc2cc(S(C)(=O)=O)ccc12 | 4.923
Cc1ccc(C(=O)N2C[C@H]3CN(Cc4csc(C)n4)C[C@H]3C2)cn1 | 93.97
Cc1noc(C)c1CN1C[C@@H]2CN(C(=O)c3cnccn3)C[C@@H]2C1.O=C(O)C(F)(F)F | 12.22
C/C(=C\c1ccco1)CN(C)C(C)Cc1ccccn1 (stereo unspecified) | -10.17
COCCN1C[C@@H](C)[C@@]2(COCCN(C(=O)c3ccno3)C2)C1.O=C(O)C(F)(F)F | 2.349
O=C1NC[C@H]2CN(Cc3ccnc4ccccc34)CCN12 | 12.9
COCCn1cncc1CN1CCC(C(C)=O)(c2ccccc2)CC1 | -9.89
Cc1ccccc1C1(CN)CCOCC1 | 1.37
Cc1cccc(CN2C(=O)CC[C@H]3[C@@H]2CCN3CC(=O)N(C)C)n1.O=C(O)C(F)(F)F.O=C(O)C(F)(F)F | 6.381
Cc1ncccc1OCC(=O)N1CCN[C@H]2CS(=O)(=O)C[C@H]21 | -3.722
O=C(CCc1ccsc1)N1CCC(C(=O)O)(c2ccccc2)CC1 | 7.958
CCN1CCCC12CCCN(c1ncccn1)C2.O=C(O)C(F)(F)F (stereo unspecified) | 1.763
CCc1noc(CC)c1CC(=O)N1CCCC(N2CCCCC2)C1 (stereo unspecified) | -13.04
Cc1cc(C)c(CNc2ncnc3ccsc23)c(=O)[nH]1 | 1.6
CCS(=O)(=O)N1CCOC2(CCCN(Cc3ccccn3)C2)C1.O=C(O)C(F)(F)F (stereo unspecified) | 109.8
Cc1n[nH]c2c1C(c1ccc(O)c(Cl)c1)SCC(=O)N2 (stereo unspecified) | 5.211
CC(C)N1CCN(C)C2(CCN(C(=O)c3ccnnc3)CC2)C1=O | -6.646
Fc1cnc(N2C[C@H]3CN(Cc4cccc(F)c4)C[C@H]3C2)nc1.O=C(O)C(F)(F)F.O=C(O)C(F)(F)F | 5.307
